Measured values as given in the supplement of paper PMC6897291.

How the values were obtained:
[1] = test system: U-2932; test: growth inhibition by drug alone (1 - RLU/untreated control) (fraction); higher = stronger inhibition; settings: 177Lu-lilotomab satetraxetan 0 ug/ml
Outline: (§1)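 A radiolabelled anti-CD37 antibody conjugate (~600 MBq/mg) was applied for 18 h at 0.5 µg/ml to RIVA and 1 µg/ml to U-2932 cells, with untreated cells run alongside. All cells were washed and seeded at 3,000 cells/well onto library-printed plates at 10/100 nM (RIVA) or 10/1,000 nM (U-2932). Growth inhibition was based on RealTime-Glo luminescence compared with untreated no-drug wells. Daily reads began on day 3 after 1 h at 37°C, with each value being 1 − RLU/mean of the 48 such wells on that plate.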

[2] = test system: RIVA; test: as above; settings: 177Lu-lilotomab satetraxetan 0 ug/ml
Outline: as §1

[3] = test system: U-2932; test: growth inhibition by drug plus 177Lu-lilotomab satetraxetan (1 - RLU/untreated control) (fraction); higher = stronger inhibition; settings: 177Lu-lilotomab satetraxetan 1 ug/ml
Outline: as §1

[4] = test system: RIVA; test: as above; settings: 177Lu-lilotomab satetraxetan 0.5 ug/ml
Outline: as §1

Compound	growth inhibition by drug alone ([1]; 10 nM, time (day): 3)	growth inhibition by drug alone ([1]; 10 nM, time (day): 4)	growth inhibition by drug alone ([1]; 10 nM, time (day): 5)	growth inhibition by drug alone ([1]; 10 nM, time (day): 6)	growth inhibition by drug alone ([1]; 1000 nM, time (day): 3)	growth inhibition by drug alone ([1]; 1000 nM, time (day): 4)	growth inhibition by drug alone ([1]; 1000 nM, time (day): 5)	growth inhibition by drug alone ([1]; 1000 nM, time (day): 6)	growth inhibition by drug alone ([2]; 10 nM, time (day): 3)	growth inhibition by drug alone ([2]; 10 nM, time (day): 4)	growth inhibition by drug alone ([2]; 10 nM, time (day): 5)	growth inhibition by drug alone ([2]; 10 nM, time (day): 6)	growth inhibition by drug alone ([2]; 100 nM, time (day): 3)	growth inhibition by drug alone ([2]; 100 nM, time (day): 4)	growth inhibition by drug alone ([2]; 100 nM, time (day): 5)	growth inhibition by drug alone ([2]; 100 nM, time (day): 6)	growth inhibition by drug plus 177Lu-lilotomab satetraxetan ([3]; 10 nM, time (day): 3)	growth inhibition by drug plus 177Lu-lilotomab satetraxetan ([3]; 10 nM, time (day): 4)	growth inhibition by drug plus 177Lu-lilotomab satetraxetan ([3]; 10 nM, time (day): 5)	growth inhibition by drug plus 177Lu-lilotomab satetraxetan ([3]; 10 nM, time (day): 6)	growth inhibition by drug plus 177Lu-lilotomab satetraxetan ([3]; 1000 nM, time (day): 3)	growth inhibition by drug plus 177Lu-lilotomab satetraxetan ([3]; 1000 nM, time (day): 4)	growth inhibition by drug plus 177Lu-lilotomab satetraxetan ([3]; 1000 nM, time (day): 5)	growth inhibition by drug plus 177Lu-lilotomab satetraxetan ([3]; 1000 nM, time (day): 6)	growth inhibition by drug plus 177Lu-lilotomab satetraxetan ([4]; 10 nM, time (day): 3)	growth inhibition by drug plus 177Lu-lilotomab satetraxetan ([4]; 10 nM, time (day): 4)	growth inhibition by drug plus 177Lu-lilotomab satetraxetan ([4]; 10 nM, time (day): 5)	growth inhibition by drug plus 177Lu-lilotomab satetraxetan ([4]; 10 nM, time (day): 6)	growth inhibition by drug plus 177Lu-lilotomab satetraxetan ([4]; 100 nM, time (day): 3)	growth inhibition by drug plus 177Lu-lilotomab satetraxetan ([4]; 100 nM, time (day): 4)	growth inhibition by drug plus 177Lu-lilotomab satetraxetan ([4]; 100 nM, time (day): 5)	growth inhibition by drug plus 177Lu-lilotomab satetraxetan ([4]; 100 nM, time (day): 6)
CS(=O)(=O)c1cccc(CNc2nc(Nc3ccc4c(c3)CCC(=O)N4)ncc2C(F)(F)F)c1	0.0502	0.00856	-0.0018	0.0705	-0.0504	-0.0365	-0.0145	0.085	-0.0802	-0.0828	-0.0817	-0.0957	-0.0969	-0.126	-0.181	-0.218	-0.0177	0.0519	0.101	0.199	0.0169	0.0857	0.144	0.314	0.467	0.549	0.572	0.567	0.206	0.328	0.352	0.383
CCOc1cc2ncc(C#N)c(Nc3ccc(F)c(Cl)c3)c2cc1NC(=O)/C=C/CN(C)C [Pelitinib (EKB-569)]	-0.0434	-0.0318	-0.0741	-0.211	0.227	0.204	0.154	0.148	-0.202	-0.214	-0.259	-0.439	-0.558	-0.51	-0.627	-0.809	-0.0948	-0.0187	-0.0319	-0.0653	0.276	0.3	0.292	0.357	0.334	0.432	0.448	0.476	0.182	0.368	0.372	0.405
Cc1ccc(NC(=O)c2ccc(CN3CCN(C)CC3)cc2)cc1Nc1nccc(-c2cccnc2)n1 [Imatinib (Gleevec)]	0.114	0.0795	0.0573	-0.108	-0.0113	-0.0535	-0.0116	-0.0612	-0.0508	-0.0897	-0.292	-0.626	-0.513	-0.311	-0.289	-0.464	-0.0306	0.0247	0.124	0.134	-0.0872	-0.0527	0.073	0.171	0.424	0.545	0.568	0.595	0.301	0.444	0.462	0.483
O=C(NCCS(=O)(=O)c1ccc(C(F)(F)F)cn1)c1ccc(Cl)cc1	-0.00204	-0.0169	-0.0367	-0.101	0.00453	0.00465	-0.0415	0.00213	-0.0219	-0.049	-0.0699	-0.142	-0.409	-0.334	-0.354	-0.458	-0.0322	0.0392	0.0668	0.0664	-0.0112	0.0515	0.0729	0.179	0.548	0.553	0.579	0.579	0.416	0.503	0.517	0.521
CCN1CCN(Cc2ccc(-c3cc4c(N[C@H](C)c5ccccc5)ncnc4[nH]3)cc2)CC1	-0.00148	0.0172	0.023	0.0324	-0.166	-0.174	-0.287	-0.315	-0.0711	-0.0709	-0.153	-0.452	-0.2	-0.171	-0.217	-0.348	-0.00551	0.0118	0.0153	0.0829	-0.206	-0.119	-0.121	-0.0824	0.45	0.538	0.553	0.545	0.314	0.416	0.435	0.409
Cc1ccc(Nc2nccc(N(C)c3ccc4c(C)n(C)nc4c3)n2)cc1S(N)(=O)=O [Pazopanib]	0.0671	0.059	0.0169	-0.0275	0.0873	0.113	0.0564	-0.194	0.149	0.0444	-0.0206	-0.258	0.117	0.0561	0.0246	-0.0758	0.0594	0.0779	0.0787	0.118	-0.00732	0.0799	0.0706	0.00785	0.437	0.548	0.557	0.564	0.418	0.47	0.488	0.477
C[C@]12CC[C@@H]3c4ccc(O)cc4C[C@@H](CCCCCCCCC[S+]([O-])CCCC(F)(F)C(F)(F)F)[C@H]3[C@@H]1CC[C@@H]2O (stereo partly specified)	0.0173	-0.00253	-0.129	-0.212	-0.176	-0.0393	-0.0718	-0.153	-0.00571	-0.0298	-0.0782	-0.352	-0.0427	-0.0179	-0.055	-0.154	-0.00503	0.0303	0.0351	0.137	-0.274	-0.0121	0.0312	0.0757	0.418	0.515	0.523	0.531	0.466	0.525	0.532	0.5
C[S+]([O-])c1ccc(-c2nc(-c3ccc(F)cc3)c(-c3ccncc3)[nH]2)cc1 (stereo unspecified)	0.109	0.0691	0.0651	0.00981	0.494	0.396	0.258	0.202	-0.0319	0.0179	-0.0545	-0.284	-0.128	-0.0437	-0.0833	-0.227	0.103	0.123	0.206	0.225	0.441	0.358	0.325	0.374	0.668	0.678	0.684	0.677	0.322	0.441	0.432	0.451
